The text below walks through data of PubChem BioAssay AID651871 (Sanford-Burnham Center for Chemical Genomics, 2012).

The structures appear in SMILES notation. Values joined by “and” are separate entries in the source; they are usually repeats but may differ in a detail not shown here. Equal values may be shown once.

This experiment has as its system H9c2. Put plainly: cardiomyocyte survival under oxidative or metabolic stress – cell-based, panel, H9c2 and HL-1, ATP luminescence, set 2, SAR follow-up (AID 651871).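 Also: cells exposed to stressor for 2 h before ATP readout; reference of the scale not given here.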 The conditions noted are these: H9c2/HL-1 cardiomyocytes, H2O2 oxidative stress; with H2O2, run 1, at 79 µM (top of the series).

For the molecule `COc1cc(-c2cc(C(=O)Nc3cccc(C(=O)NCc4ccccc4)c3)c3ccccc3n2)cc(OC)c1OC`, the activity (protection/inhibition) was found to be 83.5%.

For the molecule `CCOC(=O)c1cccc(NC(=O)CNC(=O)c2cc(-c3cc(OC)c(OC)c(OC)c3)nc3ccccc23)c1`, the activity (protection/inhibition) is 77.6%.

For the molecule `COc1ccc2c(c1OC)C(=O)N1c3ccccc3C(=O)N(Cc3cccc(Cl)c3Cl)C21` (centres undefined), the activity (protection/inhibition) was 62.2% and 104% and 61.7%.

Take `COc1ccc2nc(-c3cc(OC)c(OC)c(OC)c3)cc(C(=O)NCC(=O)Nc3ccc(C(C)=O)cc3)c2c1`: the activity (protection/inhibition) was 92.2% and 97.6%.
